# Source: PubChem BioAssay (NCI)
# About 83,000 compounds went through this panel and 20% of them were active in at least one assay; those are over-represented in the sample as a whole.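 Activity criterion: percent growth below 10, measured after cells in 96-well plates were exposed to a single compound concentration for 48 hours.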 Unmarked numbers belong to inactive results. Active and inactive are the calls of the source.
# Key:
# Test in all cases: NCI-60 one-dose screen, 48 h (100 = growth as untreated, 0 = no growth, -100 = all killed)
# Conditions in all cases: 10 µM
# [1] = test system: NCI-H23 lung
# [2] = test system: NCI-H226 lung
# [3] = test system: NCI-H322M lung
# [4] = test system: HOP-62 NSCLC
# [5] = test system: NCI-H460 lung
# [6] = test system: HOP-92 NSCLC
# [7] = test system: NCI-H522 lung
# [8] = test system: A549/ATCC NSCLC
# [9] = test system: 786-0 renal
# [10] = test system: COLO 205 colon
Compound,growth [1],growth [2],growth [3] [%],growth [4] [%],growth [5],growth [6],growth [7],growth [8] [%],growth [9],growth [10]
NC(=O)C12C(=O)NC(=O)C1(C(=O)O)C21CCCC1 (stereo not given),109%,110%,104,110,117%,102%,111%,99,101%,115%
O=C(/C=C/c1nnc2n(Cc3ccccc3)c(=O)c3c4c(sc3n12)CCCC4)c1ccccc1,96.9%,102%,107,92.4,104%,77.1%,-3.27% (active),104,83.8%,78.6%
CCOC(=O)/C(C#N)=C(/C)C1CC1,109%,95.7%,112,98.5,104%,86%,110%,99.7,103%,108%
O=C(Nc1cccc(Cl)c1)OCC(COC(=O)Nc1cccc(Cl)c1)(COC(=O)Nc1cccc(Cl)c1)[N+](=O)[O-],22.9%,66.4%,45.8,41.8,17.9%,18.6%,27.4%,26.2,32.8%,35.5%
COc1ccc2oc(=O)cc(C3c4ccc([nH]4)C(c4cc(=O)oc5ccc(OC)cc45)c4ccc([nH]4)C(c4cc(=O)oc5ccc(OC)cc45)c4ccc([nH]4)C(c4cc(=O)oc5ccc(OC)cc45)c4ccc3[nH]4)c2c1 (stereo not given),-12.4% (active),15.8%,27.9,17.6,6.39% (active),41.8%,-71.9% (active),41.1,-24% (active),-76.7% (active)
FC(F)(F)c1ccc(-c2cnc(Cl)nc2NC2CCCCCC2)cc1,25.8%,42.1%,71.1,33.4,25.8%,-28.4% (active),-6.08% (active),17.4,40.1%,22%
COc1ccc(-c2nc(-c3nc4ccc(OC)cc4[nH]3)c3ccccn23)cc1,90.5%,75.1%,65,63,67.7%,13.9%,62.8%,48,84.4%,95.1%
COC(=O)CCCCCCCCC(C)c1ccc(C(C)=O)cc1 (stereo not given),99.9%,104%,121,100,108%,113%,101%,105,102%,114%
O=C(c1ccccc1)C(Sc1ccccc1)c1ccccc1 (stereo not given),76.4%,94%,108,93,67.8%,67.2%,62.4%,92,104%,108%
Cc1ccc(C2C=C(c3ccc(Cl)cc3)N=C3SC=CN32)c(Br)c1 (stereo not given),85%,55.5%,85.5,96.5,84.4%,80.6%,80.7%,86.3,93.1%,91.1%
C/C(=N\NC(N)=S)C(C)(C)O,93.6%,89.2%,104,104,104%,88.1%,109%,83.4,96.3%,119%
O=C1CC[C@@H](C(=O)N[C@H]2CSSC[C@@H](C(=O)NCCc3ccccc3)NC(=O)[C@H](Cc3ccccc3)NC(=O)[C@@H]3CCCN3C(=O)[C@@H]3CCCN3C2=O)N1,92.7%,87.5%,115,55.1,101%,94.6%,96.2%,86.2,99%,119%
CCCc1c(C)nc2scc(-c3ccc(Cl)cc3)n2c1=O,100%,-100% (active),102,88.9,108%,92.5%,94.3%,104,101%,103%
NC(N)=NS(=O)(=O)c1ccc(Nc2ccc3nnc(-c4ccncc4)n3n2)cc1,102%,96.5%,103,110,98.3%,107%,-57.2% (active),108,104%,111%
CCN(Cc1ccccc1)C1CCN(Cc2cc(Br)ccc2O)CC1,41.3%,63.4%,88.8,58.1,49.6%,5.9% (active),61%,58.9,62.7%,-20.6% (active)
Cn1c(N)c(N=Cc2ccccc2)c(=O)n(C)c1=O,103%,108%,114,96.3,114%,102%,101%,105,103%,106%
COc1ccc(-c2cc(/C=C3\C(=O)Nc4cc(Cl)ccc43)[nH]n2)cc1OC,92.9%,80.8%,89.8,75,62.9%,81.7%,46%,75.7,105%,79.4%
Cc1cc(O)c(C2=NN(c3ccc(S(N)(=O)=O)cc3)C(c3ccc(N(C)C)cc3)C2)c(C)c1Cl (stereo not given),79.3%,88.8%,97.6,107,47.1%,45.5%,39.7%,40.8,95.6%,76.2%
Cc1ccc2nc(-c3ccc(OCC(=O)N=Nc4c(O)[nH]c5ccccc45)cc3)[nH]c2c1,94.9%,92.6%,91.3,104,-13.4% (active),81.9%,79.4%,79.2,36.1%,58.4%
Nc1ccccc1NC(=O)CCCCCCC(=O)Nc1ccc2c(c1)/C(=C/c1ccc[nH]1)C(=O)N2,60.7%,45.5%,40.6,52.2,27.5%,8.25% (active),11.7%,47,38.2%,79.4%
Nc1cc(O)cc(O)c1,93.9%,107%,104,88.1,106%,93.4%,94%,106,93.9%,102%
CCCCCCN=C(N)CCCCCCCCCCC(N)=NCCCCCC,27.8%,51.6%,62.4,18.5,13.4%,8.01% (active),23.9%,33.7,37%,-9.55% (active)
O=C1/C(=C/c2ccc(O)cc2O)N=C2SCCCN12,95.2%,106%,97.8,85.4,110%,108%,92.3%,92.1,81.9%,106%
O=C(NCCc1nccs1)c1cnc2c(S)cccc2c1,34.2%,46.1%,29.7,29.3,0.683% (active),54.5%,-65.7% (active),12.6,47%,-52.4% (active)
O=NN(CCCl)C(=O)NCc1ccc(-c2ccc(CNC(=O)N(CCCl)N=O)cc2)cc1,103%,96.7%,86.2,91.5,97.8%,96.5%,81.7%,87.1,94.8%,104%
CCCOCC(O)CNCCN (stereo not given),109%,121%,105,92.6,104%,56.9%,102%,102,105%,110%
O=C(NC1CCCC1)c1ccc(N2CCC(NCc3cccc(C(F)(F)F)c3)CC2)cc1,93.5%,84.6%,89.1,77.4,99.5%,52.7%,93.6%,93,84.3%,8.68% (active)
CCCCCCCOc1cccc(/C=C2/C(=O)N=C3SCCCN32)c1,70.7%,64.5%,89.1,85.7,82%,62.8%,23.6%,94.9,80.4%,81.2%
